Measurements taken from the OligoGym collection.

biological target: GALNT12; assay: pooled miR-30 sensor sort-seq; sequence = guide strand; conditions: shRNA
Further: reference of the scale not given here.

| Sequence | sensor-assay potency score (higher = more potent) |
| --- | --- |
| TTCTTCTAGCAGGATATCCGGG | -0.589 |
| TTTCTTCTCTTTGCACAGCGGG | -0.991 |
| TTCTTCTCTTTGCACAGCGGGT | -1.37 |
| TCTTCTAGCAGGATATCCGGGG | -0.323 |
| TTACTCACAGCAAACAGCCCAC | -0.133 |
| TATCACTGTAGTCATCTACAAG | -1.3 |
| TTACACTGGAGCTTGTCCCGGA | 0.473 |
| TAGTCCTTTGTTCTGGAGCATC | -1.37 |
| TGAACTTCTGATTCTCTGGGGC | 0.682 |
| TCGATCACATCAATCACCGGGC | -0.0357 |
| TTCAGCTGCACGAACACTGTTG | -0.106 |
| TATAGTCAAAGCAGTAGTCTGT | 0.11 |

biological target: GALNT14; assay: as above; conditions: shRNA

| Sequence | sensor-assay potency score (higher = more potent) |
| --- | --- |
| ATTGCTGTCGGTCATCTCCATT | -1.29 |
| AACAGCAGCACCGTGATCCAGA | -0.665 |
| TCTTTTGGAAACAACCTCCATT | -0.288 |
| TTGGTGTTCTTTATATACGTGT | -0.309 |
| TTTTGGTCCATTGCTGTCGGTC | -1.13 |
| TTCTTTTGGAAACAACCTCCAT | -0.965 |
| TTCCAGTCTGTTCTGGTCCAGG | -1.18 |
| TTGACGACGATTTCCTTGCCGT | -0.222 |
| TTGTCGATCACGAAGAGCCCTC | -0.543 |
| TCATCTCTCAATGTAGTCCTGG | 0.0167 |
| TTGGAAACAACCTCCATTCTTC | 0.406 |
| TATGATAGGAGTCCTGATGGGC | -0.477 |

biological target: GALNT7; assay: as above; conditions: shRNA

| Sequence | sensor-assay potency score (higher = more potent) |
| --- | --- |
| TAATCATAACTTTTGATCCATC | -1.43 |
| TTCTTTATTACTGAAATCGTCA | -0.232 |
| TTTAATTACACTGTGGACTGTT | 0.94 |
| TAGACTCTAAGTCCACTTCTAC | -0.661 |
| TTGACATCTCTGTCTTCCCTCA | -0.191 |
| TAACTTTTGATCCATCAGCTCC | -0.72 |
| TTCATTGATTCTGAAAAGCTGA | -0.364 |
| TTCGTGCTTGAATTAAACCTTC | -0.485 |
| ATTGACATCTCTGTCTTCCCTC | 0.3 |
| TTATTCTTCTAATAGACTCTAA | -0.0226 |
| TTAAATTTTAAAAACGTGCAGA | -0.271 |

biological target: GALNT9; assay: as above; conditions: shRNA

| Sequence | sensor-assay potency score (higher = more potent) |
| --- | --- |
| TTTGTCGCTGTCCATGTCCTCC | -0.772 |
| TTGCTGTTTCTCACCTCTCCGT | -0.669 |
| TTCGACATGGGGATGTTCCAGG | -0.845 |
